RGS4 inh: blocks human RGS4-accelerated GTP hydrolysis. P49798. Transcreener GDP fluorescence polarization, RGS4-accelerated GTP hydrolysis. Potency, µM (highest dose often 114 µM), inactives show at the top dose activity change, negative = inhibition, hits mostly inhibitors. hit rate 0.039% among 390,000. AID 504845; further: on the % scale 0 is the no-effect control and ±100 the full control effect; nearly all actives have a fitted effect of over 75% in size
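MLSMR compounds (23 nl, pin-transferred) preincubated 10 min at room temperature with a 500nM (2x) first reagent, then RGS4 at 900nM (2x) plus Transcreener GDP mix added; fluorescence polarization (620/688 nm) read before and after 90 min at 30 °C.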
Chronic BCR inh: blocks chronic active B-cell receptor signaling. AID 493014. hit rate 0.05% among 340,000. ABC-DLBCL IkBa-CBG/CBR reporter, luminescence ratio, 4 h. Potency, µM (top dose mostly 46.1 µM), for inactives: top-dose activity change, negative = inhibition, hits mostly inhibitors; active means well fitted inhibition curve with a large enough effect in the signal ratio, with a control signal flat, not every such curve was filed as active; inconclusive means small, poorly fitted or top-dose-only effect, or effect the other way, or a change in a side signal; the % refers to the signal ratio;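 further: plate controls were basal doxycycline-induced cells for no effect and cells given 10 µM MG132 for full effect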
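TMD8 ABC-DLBCL cells carrying doxycycline-inducible green luciferase fused to IkappaBalpha plus unfused red luciferase were exposed to compounds (up to 46 uM) for 4 hrs at 37C. Activity came from the overlap-corrected green/red luminescence ratio.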
Tb PGK inh: blocks T. brucei phosphoglycerate kinase | P07378 | PGK/GAPDH coupled, Kinase-Glo luminescence, 60 min | Potency, µM (top dose mostly 57.5 µM), without a hit: at the top dose activity change, negative = inhibition, hits mostly inhibitors | hit rate 0.043% among 380,000 | AID 602233; further: on the % scale 0 is the no-effect control and ±100 the full control effect; nearly all actives have a fitted effect of over 60% in size
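Luminescent ATP detection (Kinase-Glo Plus) follows a 60-minute room-temperature incubation, with wells lacking PGK as controls. Buffer: 100 mM TEA (pH 7.6), 5 mM MgCl2, 0.01% Tween-20. Coupling enzyme GAPDH (100 nM final) supplies unstable 1,3-BPG in-well.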
USP2a block: blocks human ubiquitin-specific protease USP2a | USP2 core, Ub-CHOP2 coupled fluorogenic reporter, 485/531 | O75604 | hit rate 0.01% among 330,000 | Potency, µM (doses to about 38.3 µM), for inactives: at the top dose activity change, negative = inhibition, most hits filed as inhibitors;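 further: plate controls were DMSO wells for no effect and full inhibition by NEM control for full effect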
Target sequence (O75604 whole entry, looked up): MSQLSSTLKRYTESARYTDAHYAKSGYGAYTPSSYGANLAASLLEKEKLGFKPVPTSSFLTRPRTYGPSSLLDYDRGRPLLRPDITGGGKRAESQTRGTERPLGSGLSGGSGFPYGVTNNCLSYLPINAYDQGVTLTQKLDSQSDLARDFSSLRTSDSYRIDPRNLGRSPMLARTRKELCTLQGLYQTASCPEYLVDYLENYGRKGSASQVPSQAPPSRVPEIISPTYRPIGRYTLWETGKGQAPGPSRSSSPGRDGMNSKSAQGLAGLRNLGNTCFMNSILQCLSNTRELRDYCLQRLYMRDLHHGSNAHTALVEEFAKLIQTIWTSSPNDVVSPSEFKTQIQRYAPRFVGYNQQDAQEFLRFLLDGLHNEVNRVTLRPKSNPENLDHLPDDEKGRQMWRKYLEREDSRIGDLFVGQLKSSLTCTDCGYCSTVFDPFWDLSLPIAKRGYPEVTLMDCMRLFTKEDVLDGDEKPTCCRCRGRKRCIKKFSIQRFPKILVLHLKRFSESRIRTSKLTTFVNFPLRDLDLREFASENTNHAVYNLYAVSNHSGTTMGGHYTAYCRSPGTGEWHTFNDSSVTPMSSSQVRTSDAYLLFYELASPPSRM
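USP2 core (10nM final) preincubated 30min RT with compound in 20mM Tris-HCl pH 8.0, 2mM CaCl2, 2mM beta-mercaptoethanol, 0.05% CHAPS; 25nM Ub-CHOP2 plus 25nM reporter substrate added, fluorescence (Ex485/Em531) read after 60min.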
Tb PFK inh-1: blocks T. brucei phosphofructokinase | T. brucei PFK, ADP-Glo luminescence | hit rate 0.17% among 330,000 | O15648 | Potency, µM (top dose mostly 57.5 µM), without a hit: at the highest dose activity, negative = inhibition, most hits filed as inhibitors;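 further: 0% = uninhibited 1x PFK enzyme wells and -100% = no-enzyme wells; nearly all actives have a fitted effect of over 60% in size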
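ADP-Glo luminescence quantified ADP after 45 min at room temperature, with 1.25 nM T. brucei PFK, 0.1 mM ATP and 0.5 mM fructose-6-phosphate in pH 8.0 TEA buffer. qHTS titrations up to 57 µM; curves classified by quality.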
TbPFK ATP: inhibits T. brucei PFK measured by ATP depletion. Tb PFK enzyme, ATP depletion, Kinase-Glo Plus luminescence. hit rate 47% among 1,100. shares compounds with Tb PFK inh-1. Potency, µM (series often up to 57.5 µM), inactives show top-dose inhibition; calls by dose curve; further: nearly all actives have a fitted effect of over 60% in size
Tb PFK inh-2: validation of T. brucei phosphofructokinase inhibitors. shares compounds with Tb PFK inh-1. purified T. brucei PFK, ADP-Glo luminescence, 45 min. Potency, µM (titrated, usually from 57.5 µM), inactives show at the highest dose activity change, negative = inhibition, actives largely listed as inhibitors. hit rate 41% among 1,100;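 further: plate controls were full PFK enzyme control for no effect and no enzyme control for full effect; nearly all actives have a fitted effect of over 60% in size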
The depositor's hits bear a star; i = inactive; ? = inconclusive; · = not tested or not shown; [ ] = another dose, or the depositor's remark. Sampled rows, rich in hits. Any-hit rate of the full collection: about 0.25%. Unless noted, the call rests on the fitted dose curve; in most records, active means well fitted curve in the direction sought with a large enough effect; inconclusive means small, poorly fitted or top-dose-only effect, or another doubt; inactive means no such curve, though single readings can be large; an effect the other way counts as inactive or inconclusive. Potency means the concentration at half of the fitted maximal effect.

SMILES | RGS4 inh | Chronic BCR inh | Tb PGK inh | USP2a block | Tb PFK inh-1 | TbPFK ATP | Tb PFK inh-2
CC(=O)NCCCc1ccc(C(=O)COC(=O)CNC(=O)c2ccc3ccccc3c2)cc1 | -1% | · | · | · | · | · | ·
Cc1ccc(N(CC(=O)Nc2ccc(Br)cc2)S(=O)(=O)c2cccs2)cc1 | -15% | · | i | · | · | · | ·
COc1ccc(SCC(CC(C)C)N2CCN(C)CCC2=O)cc1 (stereo not drawn) | 3% | · | · | · | · | · | ·
O=C(O)/C=C\C(=O)NNC(=O)c1cc(-c2ccccc2)n[nH]1 | 6% | ? | -18% | -2% | -4% | · | ·
Cc1nc2ncccn2c1-c1csc(Nc2ccccc2)n1 | ? | ? | -10% | 3% | 7% | · | ·
Nc1ccc(C(=O)OCC(=O)Nc2cccc(S(=O)(=O)NC3=NCCCCC3)c2)cc1[N+](=O)[O-] | -9% | -8% | 2% | -2% | ? | · | ·
COc1cc(NC(=O)CSc2nc(-c3ccc(C(C)C)cc3)no2)cc(OC)c1 | -5% | · | -2% | · | · | · | ·
CC(=O)N1CCc2cc(Br)cc(S(=O)(=O)CCC(=O)N3CCN(c4ccc(F)cc4)CC3)c21 | -1% | · | ? | · | · | · | ·
CC(=O)Nc1ccn(C2OC(C(COC(C)=O)NC(=O)C(Cc3ccccc3)NC(=O)OC(C)(C)C)C(OC(C)=O)C2OC(C)=O)c(=O)n1 (stereo not drawn) | -11% | · | · | · | · | · | ·
Cc1cc(NC(=O)Cn2nc([N+](=O)[O-])c(Br)c2C)no1 | -1% | -2% | -8% | 2% | 27µM* | 21µM* | ?
C=C1CCN(C(C)C(=O)OCc2ccc(C)cc2)S(=O)(=O)c2ccccc21 (stereo not drawn) | -10% | · | · | · | · | · | ·
COc1cccc(COCCN2CCN(S(=O)(=O)c3ccccc3)CCC2=O)c1 | 10% | · | · | · | · | · | ·
Cc1n[nH]c(C)c1Sc1ccccc1[N+](=O)[O-] | -12% | 5% | -3% | 11% | ? | ? | ?
COc1cc(/C=C/c2sc3ccccc3[n+]2CCCS(=O)(=O)[O-])ccc1O | -39% | ? | ? | 0% | 12µM* | -25% | ?
O=C(O)c1cc(N/N=C/c2ccc(-c3ccc(F)cc3)o2)ccc1Cl | -37% | ? | -3% | -7% | 0% | · | ·
Cc1ccc(C(=O)c2oc3ccccc3c2NC(=O)COc2ccccc2Cl)cc1 | 5% | · | i | · | · | · | ·
CN(C)c1ccc(C(=S)N2CCN(c3ccc([N+](=O)[O-])cc3)CC2)cc1 | ? | -10% | 2% | 2% | 12µM* | 8.5µM* | 13µM*
CCOC(=O)c1ccc(NC2SC(=O)N(Cc3cccc(C(=O)O)c3)C2=O)cc1 (stereo not drawn) | -38% | · | 2% | · | · | · | ·
O=C(COc1ccccc1[N+](=O)[O-])N/N=C/c1ccccn1 | -7% | -3% | -3% | 1% | 0% | · | ·
Cn1c(Oc2ccccc2NCc2cc(Br)ccc2O)cc(=O)n(C)c1=O | -16% | ? | i | -1% | ? | 19µM* | 13µM*
COc1ccc(NC(=S)NCCc2ccccc2)c(C)c1 | -25% | 0% | -7% | 1% | -2% | · | ·
NCc1ccccc1COc1ccccc1 | -6% | 2% | i | -1% | 24µM* | ? | ?
COc1ccc(C2CC(c3ccccc3)Oc3cc4c(cc32)OCO4)cc1 (stereo not drawn) | -13% | · | · | · | · | · | ·
O=C1C(=O)C(c2ccc(O)cc2O)Oc2cc(O)cc(O)c21 (stereo not drawn) | -33% | · | · | · | · | · | ·
O=C(CCn1ccc2cc(S(=O)(=O)N3CCCC3)ccc21)NCc1cccc(Br)c1 | -3% | · | -24% | · | · | · | ·
SMILES | RGS4 inh | Chronic BCR inh | Tb PGK inh | USP2a block | Tb PFK inh-1 | TbPFK ATP | Tb PFK inh-2
CC(=O)NC1=NC(=O)/C(=C/c2cc(C)n(-c3ccc(NC(C)=O)cc3)c2C)S1 | 16% | 2% | 5% | -7% | -28% | · | ·
CCNc1nc(NCC)n2c(SCC(=O)Nc3ccc(NC(C)=O)cc3)nnc2n1 | 0% | 0% | -25% | -5% | ? | · | ·
CCCC[C@@H]1CCCO[C@@](C(=O)NCc2ccccc2)(C(F)(F)F)C1 | -3% | · | · | · | · | · | ·
CSc1nc(=S)c2[nH]c(=S)[nH]c2[nH]1 | ? | -6% | -8% | 2% | ? | 5.4µM* | 19µM*
O=C(NNC(=O)c1ccccc1O)c1cc2ccccc2o1 | -6% | ? | 6% | 0% | ? | -29% | ?
O=C(CCNC(=O)Cn1ccc2ccccc2c1=O)NCCN1CCN(c2cccc(Cl)c2)CC1 | 6% | ? | -8% | 0% | -3% | · | ·
CN(C)C=Nc1ccc(Cl)c(Cl)c1 | 2% | -11% | 4% | 2% | 27µM* | 12% | -8%
CC1=NN(CCC#N)C(=O)/C1=C/c1ccc(N(C)C)cc1 | -17% | 1% | -7% | 2% | 21µM* | 11µM* | 27µM*
O=[N+]([O-])c1ccc(CSc2nnc(-c3cnccn3)o2)cc1 | -9%[56.9 µM] | -4% | 5% | 3% | 24µM* | ? | ?
O=C1C2CC=C(Cl)CC2C(=O)N1CCCCCCN1C(=O)C2CC=C(Cl)CC2C1=O (stereo not drawn) | 6% | ? | · | 2% | ? | ? | ?
Cc1ccc(-n2nc(CO)c(C(=O)NCc3cccnc3)n2)cc1C | -4% | · | -3% | · | · | · | ·
O=c1c2cc(F)ccc2sn1-c1ccccc1 | -93% | ? | 1% | 2% | 6.7µM* | ? | ?
COc1ccc(-n2c(CCC(=O)O)ccc2-c2ccccc2)c(OC)c1 | -22% | · | · | · | · | · | ·
O=C(Cc1sc(-c2ccccc2)nc1-c1ccccc1)Nc1ccccc1 | -28% | ? | i | 3% | 0% | · | ·
COc1ccc(N2CCN(S(=O)(=O)CCNC(=O)c3ccc4c(c3)OCO4)CC2)cc1 | 24% | -6% | -10% | 2% | 9% | · | ·
COc1ccc(C(=O)COC(=O)/C=C/c2ccccc2)c(OC)c1 | -14% | ? | 2% | 2% | ? | ? | -14%
Nc1nnc(Cc2ccccc2)s1 | 2% | -2% | -7% | 1% | -6% | · | ·
Cc1ccc(S(=O)(=O)c2cnc(-c3ccccc3)[nH]c2=O)cc1 | 17% | · | · | · | · | · | ·
Cc1ccc(Cl)cc1NC(=O)C[n+]1ccc(Cc2ccc([N+](=O)[O-])cc2)cc1 | 6% | 14% | 7% | -1% | ? | ? | ?
